Each structure is given as a SMILES string. A number with no mark means an inactive call.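 The calls were made as follows: active = viability at or below 10% of carrier control in both of two separate runs; inconclusive = viability at or below 10% in only one of the two runs; inactive = the rest.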

This test in a line: reduced viability of SK-BR-3 breast cancer cells – cell-based, 24 h, human, pilot screen (AID 572).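 Also: compound exposure lasted between 18 and 24 h rather than exactly 24 h; 100% = carrier-treated control wells.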 The conditions noted are these: SK-BR-3 viability, CellTiter-Glo luminescence, at 10 µM, active compounds read low.
For `Cc1ccc(-c2nnn(CC(=O)N(CC(=O)NC3CCCCC3)c3cnc4ccccc4c3)n2)o1`, the viability was 98%.

In the case of `COCc1nnc(NC(=O)CCCOc2ccccc2)s1`, the viability is 107%.

For `CCc1cc2ccc(C)cc2nc1SCC(=O)N1CCN(C(=O)c2ccco2)CC1`, the viability is 112%.

On to `NC(=O)NC(c1ccccc1)c1ccccc1F` (configuration not stated), for which the viability is 91%.

`CC(C)c1nnc(SCC(=O)NCc2ccco2)n1C`: the viability was 105%.

`Cn1c(=O)c2c(nc(NCCCO)n2C/C=C/c2ccccc2)n(C)c1=O`: the viability is 73.5%.

In the case of `O=C(Nc1c(-c2ccccc2)nc2ccccn12)c1ccco1`, the viability was 95%.

As for `Nc1nc(N2C(=O)C3CC=CCC3C2=O)nn1-c1ccccc1` (configuration not stated), the viability was 101%.

For the compound `COc1ccc(C(=O)NCc2nnc(SCC(=O)Nc3cc(C)cc(C)c3)o2)cc1OC`, the viability was 89.5%.

As for `c1coc(Cn2nnnc2CN2CCN(C3CCCC3)CC2)c1`, the viability was 90.5%.

Regarding `O=C(C1CCN(c2nnnn2-c2ccccc2)CC1)N1CCN(c2ccccc2)CC1`, the viability was 106%.

Consider `COC(=O)c1ccc(CNC(=O)COc2ccccc2Br)o1`, for which the viability was 93%.

`CCOC(=O)C1CCCN(c2c(NCc3ccco3)c(=O)c2=O)C1` (configuration not stated): the viability was 94%.

Take `CC1(C)NC(=O)N(CC(O)CN(Cc2ccccc2)Cc2ccccc2)C1=O` (configuration not stated): the viability was 78%.

As to `O=C1c2ccccc2C(O)(Cc2ccccc2)N1Cc1ccco1` (configuration not stated), the viability was 88.5%.

For the compound `Cc1onc(-c2ccccc2)c1C(N)=O`, the viability was 91%.

In the case of `CCC1(CC)NC(=O)NC1=O`, the viability was 110%.

Usually viability stands for a read-out of living cells in per cent, often relative to untreated cells.

Source of the values: PubChem BioAssay.
